LMP1 NFkB inh: reduces LMP1-driven NF-kappaB luciferase signal | LMP1-induced NF-kappaB luciferase reporter cells, luminescence | 350,000 compounds, 0.69% hits | inhibition, % at 12.5 µM; in the data active = inhibition above about 41%; inconclusive = no clear call, values can overlap the other calls
PAX8 reporter: inhibitors of PAX8 transcriptional activity in RMG-I cells | RMG-I TPO-luciferase reporter, SteadyGlo, 24 h | 360,000 compounds, 1.2% hits | AID 652154 | inhibition, % at 12.6 µM;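 active = mean replicate inhibition at least 60% with every replicate also reaching 60%; inconclusive = only one of the two criteria is met; inactive = mean below 60% and not all replicates reaching 60%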;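 also: luciferase light reporting Pax8 driven TPO promoter activity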
TRPM1 prom inh: MITF TRPM1 promoter inhibition in SK-MEL-5 cells | SK-MEL-5 TRPM1 promoter luciferase, 24 h | inhibition, % at 12.5 µM | 330,000 compounds, 0.83% hits;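 active = mean inhibition across replicates of 60% or more, whatever share of single replicates reaches that level; inconclusive = some that reach 60%, reason not given; inactive = mean inhibition across replicates below 60%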
EWS-Fli inh: EWS/Fli transcriptional activity inhibition; A673 NR0B1-luciferase reporter, viability-normalised; inhibition, % at 12.6 µM; 350,000 compounds, 0.67% hits;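 active = mean inhibition of at least 50% after viability correction, with every replicate also passing that limit; inconclusive = mean reaches 50% but only one of two replicates passes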;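 also: firefly luciferase signal divided by Alamar Blue viability fluorescence both relative to DMSO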
PGC1a acetyl inh: lowers PGC1a acetylation signal in U2OS cells. AlphaScreen anti-acetyl-lysine; with virally co-expressed GCN5 acetyltransferase. inhibition, % at 15.6 µM. 350,000 compounds, 0.17% hits. AID 651687;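 active = every replicate shows inhibition of at least 40%; inconclusive = mean inhibition at least 40% but some replicate below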
LGR2 antag: inhibitors of bursicon-induced Drosophila LGR2 receptor cAMP signaling; HEK293 LGR2, CRE-luciferase, bursicon-stimulated, 4 h; inhibition, % at 9.99 µM; 380,000 compounds, 0.35% hits;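 active = drop in luminescence signal, shown as inhibition above about 50% in the replicate tests, limit read from the data, passing the limit was not always enough; inconclusive = probably only some replicates passing the limit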;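 also: agonist challenge used bursicon conditioned medium at about half maximal strength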
Large screens that a line does not name were inactive. Most compounds without a hit are left out; they make up all but 2.2% or so of the library.

C/C=C/c1ccc([C@@H]2[C@@H](CNC(=O)CC3CC3)N(C(=O)CC)[C@H]2CO)cc1	none (no result: LMP1 NFkB inh, TRPM1 prom inh)
C[C@@H]1CCCCO[C@@H](CN(C)Cc2ccc(Cl)c(Cl)c2)[C@H](C)CN([C@@H](C)CO)C(=O)c2cc(NC(=O)CCC(F)(F)F)ccc2O1	PAX8 reporter 88.3 (no result: LMP1 NFkB inh, TRPM1 prom inh)
O=C(N[C@H]1CC[C@@H](CCNS(=O)(=O)Cc2ccccc2)O[C@@H]1CO)c1cnccn1	none (no result: LMP1 NFkB inh, TRPM1 prom inh)
N#CC1=C(N)SC(N)=C(C#N)C1c1cccc(Oc2ccccc2)c1	none (no result: PAX8 reporter)
COc1ccc(NC(=O)N2CCCCN3[C@H](C2)[C@H](c2ccc(C#Cc4ccccc4)cc2)[C@@H]3CO)cc1	none (no result: LMP1 NFkB inh, TRPM1 prom inh, LGR2 antag)
COc1ccc(F)cc1C1=CC(=O)C[C@H](c2ccc3c(c2)OCO3)C1	EWS-Fli inh 53
CN(C)C(=O)c1ccc(-c2ccc3c(c2)[C@H]2[C@H](CCN2C(=O)C2CCC2)[C@H](CO)N3C)cc1	none (no result: LMP1 NFkB inh, TRPM1 prom inh)
O=C(O)c1cccc(-c2nc3ccccc3[nH]2)c1	LGR2 antag 94
CCN(CC)S(=O)(=O)c1cc(NC(=O)CN2C(=O)NC(C)(c3ccccc3)C2=O)ccc1C (configuration not stated)	none (no result: PGC1a acetyl inh)
COc1cccc(-c2ccc([C@H]3[C@@H](CO)N4C(=O)CN(C(=O)C5CCCCC5)C[C@@H]34)cc2)c1	none (no result: LMP1 NFkB inh, TRPM1 prom inh)
CS(=O)(=O)N1CCCC(C(=O)NCc2ccccn2)C1 (configuration not stated)	PGC1a acetyl inh 46.7 (no result: PAX8 reporter)
CC(=O)N1N=C(c2ccc3ccccc3c2)OC1(C)C	none (no result: EWS-Fli inh)
CCOC(=O)c1c(-c2ccc(OC)cc2)csc1/N=C/C1=C(O)CCCC1=O	LMP1 NFkB inh 53 (no result: EWS-Fli inh, PGC1a acetyl inh)
O=c1oc2ccccc2c(O)c1/C=N/c1ccccn1	LMP1 NFkB inh 50 (no result: PAX8 reporter, EWS-Fli inh, LGR2 antag)
COc1ccc(CN(C)C[C@@H]2OCCCC[C@@H](C)Oc3ccc(NC(=O)Nc4ccccc4)cc3C(=O)N([C@H](C)CO)C[C@@H]2C)cc1	none (no result: LMP1 NFkB inh, TRPM1 prom inh)
O=C(Nc1ccc2nc(-c3ccc4nc[nH]c4c3)[nH]c2c1)c1cccs1	PAX8 reporter 67.7 (no result: EWS-Fli inh, LGR2 antag)
C[C@H](CO)N1C[C@H](C)[C@@H](CN(C)C(=O)Nc2cccc3ccccc23)Oc2ccc(NC(=O)Cn3cnnn3)cc2C1=O	none (no result: LMP1 NFkB inh, PAX8 reporter, TRPM1 prom inh)
Brc1cccc(-c2cnco2)c1	LMP1 NFkB inh 56 (no result: PGC1a acetyl inh)
CCN(CC)c1c([N+](=O)[O-])c(=O)n(C)c2ccccc12	none (no result: PGC1a acetyl inh, LGR2 antag)
Cn1ncc(Cl)c1C(=O)NC1CCCC1	LMP1 NFkB inh 53
COc1ccc(OCC(=O)Nc2ccc3c(c2)nc(CCN2CCN(c4ccccn4)CC2)n3C)cc1	none (no result: TRPM1 prom inh, PGC1a acetyl inh)
C[C@H](CO)N1C[C@H](C)[C@@H](CN(C)S(=O)(=O)c2ccccc2)OCc2ccccc2-c2ccccc2C1=O	none (no result: LMP1 NFkB inh, PAX8 reporter, TRPM1 prom inh)
C[C@@H]1CCCCO[C@H](CN(C)Cc2ccc(C(F)(F)F)cc2)[C@H](C)CN([C@@H](C)CO)C(=O)c2cc(NC(=O)c3ccccc3)ccc2O1	PAX8 reporter 84.5, EWS-Fli inh 64.3 (no result: LMP1 NFkB inh, TRPM1 prom inh)
Cc1ccc(S(=O)(=O)N(C)C[C@H]2Oc3ccc(NC(=O)Nc4ccc5c(c4)OCO5)cc3CC(=O)N([C@@H](C)CO)C[C@@H]2C)cc1	none (no result: LMP1 NFkB inh, TRPM1 prom inh)
CNC[C@@H]1Oc2ccc(NC(=O)NC(C)C)cc2CC(=O)N([C@@H](C)CO)C[C@@H]1C	PAX8 reporter 92 (no result: LMP1 NFkB inh, TRPM1 prom inh)
COc1cc(C2C3=C(Nc4ncnn42)c2ccccc2CC3)cc(OC)c1OC (configuration not stated)	PAX8 reporter 95, TRPM1 prom inh inconclusive (no result: EWS-Fli inh, LGR2 antag)
NC(=O)CC(NC(=O)c1ccc(Br)cc1)c1ccc(NCc2ccc(F)cc2)c([N+](=O)[O-])c1 (configuration not stated)	none (no result: PGC1a acetyl inh)
O=C1c2ccccc2C(=O)c2c(/C=C/N3CCCCC3)ccnc21	TRPM1 prom inh 95 (no result: PGC1a acetyl inh)
COc1cccc(-c2cn(CC[C@H]3CC[C@H](NC(C)=O)[C@H](CO)O3)nn2)c1	none (no result: LMP1 NFkB inh, TRPM1 prom inh)
CC(C)NC(=O)N1C[C@@H]2[C@H](c3ccccc31)[C@H](CO)N2C(=O)c1ccncc1	none (no result: LMP1 NFkB inh, TRPM1 prom inh)
COc1ccccc1C1=NOC(COc2ccc3c(C)cc(=O)oc3c2)C1 (configuration not stated)	EWS-Fli inh 53.4 (no result: LGR2 antag)
C[C@H]1CN([C@@H](C)CO)C(=O)CCCn2cc(nn2)CO[C@H]1CN(C)S(=O)(=O)c1ccc(C#N)cc1	none (no result: LMP1 NFkB inh, TRPM1 prom inh, PGC1a acetyl inh)
Cc1ccc(/C=N/Nc2ccc(C(=O)O)cc2)s1	LMP1 NFkB inh 70, PAX8 reporter 75, TRPM1 prom inh 81, EWS-Fli inh 67, LGR2 antag 90
Cc1ccn2c(Nc3ccccc3)c(-c3ccccn3)nc2c1	LMP1 NFkB inh 59, TRPM1 prom inh inconclusive, EWS-Fli inh 52
COc1cc(/C=C2\SC(=O)N(CCN)C2=O)ccc1OS(=O)(=O)c1cc(C)ccc1C	LGR2 antag 82
C[C@@H]1CCCCO[C@@H](CN(C)C(=O)Nc2cccc3ccccc23)[C@@H](C)CN([C@H](C)CO)C(=O)c2cc(NC(=O)Nc3ccc(F)cc3)ccc2O1	none (no result: LMP1 NFkB inh, TRPM1 prom inh)
CC1CCN(CCc2nc3cc(NC(=O)COc4ccc(Cl)cc4)ccc3n2C)CC1	PAX8 reporter 75 (no result: EWS-Fli inh)
Cc1nn(C)c2ncc(C(=O)c3ccccc3O)cc12	none
CCC(=O)Nc1cc2nn(-c3ccc(OC)cc3)nc2cc1C	LGR2 antag inconclusive (no result: PAX8 reporter, EWS-Fli inh, PGC1a acetyl inh)
COCC(=O)Nc1ccc2c(c1)OC[C@H](C)N(Cc1cncnc1)C[C@H](C)[C@H](OC)CN(C)C2=O	none (no result: LMP1 NFkB inh, PAX8 reporter, TRPM1 prom inh)
N=c1ccn(CC(=O)c2ccc(-c3ccccc3)cc2)cc1	PAX8 reporter 83 (no result: PGC1a acetyl inh)
Cc1ccc(S(=O)(=O)N2CCC[C@H]2C(=O)Nc2ccccc2Cl)cc1	none
COc1cc(NC(=O)CN2C(=O)NC(C)(c3ccccc3)C2=O)c(C)cc1[N+](=O)[O-] (configuration not stated)	none (no result: PAX8 reporter, EWS-Fli inh, PGC1a acetyl inh, LGR2 antag)
COC(=O)C1=C(C)N(C)C(=O)NC1c1ccc(C)cc1 (configuration not stated)	none (no result: PAX8 reporter, EWS-Fli inh)
CN1c2ccc(-c3ccccc3F)cc2[C@@H]2[C@@H](CCN2C(=O)NC2CCCCC2)[C@H]1CO	none (no result: LMP1 NFkB inh, TRPM1 prom inh)
COc1ccc(/C=C2\SC(=O)N(CCC(=O)Nc3ccccc3)C2=O)cc1OC	none (no result: EWS-Fli inh, PGC1a acetyl inh)
CCOC(=O)N=Nc1c2ccccc2c2nc3no[nH]c3nc12	LMP1 NFkB inh 86, PAX8 reporter 87, TRPM1 prom inh 103, EWS-Fli inh 54, LGR2 antag 101
Cc1cccc(-c2ccc([C@H]3[C@H](CO)N4CCCCN(S(=O)(=O)c5ccccc5C)C[C@@H]34)cc2)c1	PAX8 reporter 86 (no result: LMP1 NFkB inh, TRPM1 prom inh)
Cc1cc(S(=O)(=O)c2ccc(Cl)cc2)nc(S(=O)(=O)c2ccc(Cl)cc2)c1C#N	LMP1 NFkB inh 52, PAX8 reporter 83, EWS-Fli inh 64 (no result: TRPM1 prom inh)
C=CCNC(=O)c1ccc(CSc2nc3ccccc3s2)cc1	none

Assay outcomes from PubChem.
